Assay outcomes (PubChem)
ATXN viability = viability counter-screen for ATXN expression inhibitors. Potency, µM (titrated, usually from 56.7 µM), hits mostly cytotoxic. hit rate 0.49% among 400,000. S2 cells (HEK-293 line with an ATXN2-luciferase reporter) viability, CellTiter-Fluor protease fluorescence, 24 h; also: nearly all actives have a fitted effect of over 40% in size
HepG2 viability = HepG2 cytotoxicity, counter-screen for TGF-b inhibitors; Potency, µM (titrated, usually from 46.1 µM), actives largely listed as cytotoxic; hit rate 0.76% among 410,000; HepG2 CAGA-GFP viability, ATP luminescence, 18 h
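HepG2 CAGA-GFP cells (1000/well, DMEM with 1% FBS) received compound, then TGF-beta at 500 pg/mL final, and were incubated 18 hours at 37 degrees C. Viability was read by CellTiter-Glo luminescence. Media-only wells were set as complete cell-killing and DMSO as no toxicity.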
KB-3-1 tox = KB-3-1 parental cell cytotoxicity; KB-3-1 viability, CellTiter-Glo ATP luminescence, 72 h; Potency, µM (doses to about 46.1 µM), most hits filed as cytotoxic; hit rate 1.4% among 400,000; also: nearly all actives have a fitted effect of over 60% in size
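Cytotoxicity measured as CellTiter-Glo luminescence after 72 h at 37 C. Compound titrations were pinned onto drug-naive KB-3-1 parental adenocarcinoma cells grown in DMEM with 10% FBS, and normalized data fitted to concentration-response curves.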
TGFb inhibitor = blocks TGF-b signaling. HepG2 CAGA-GFP TGF-b/SMAD3 reporter, GFP fluorescence, 18 h; TGF-beta stimulated, 500 pg/mL final. Potency, µM (series often up to 46.1 µM), hits mostly inhibitors. hit rate 1.2% among 410,000. AID 588855; also: nearly all actives have a fitted effect of over 65% in size
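Per well, imaged GFP fluorescence of HEPG2 CAGA-GFP cells gives the signal; cells get compound, then TGF-beta (500 pg/mL final), 18 h at 37 degrees C; %Activity versus -TGF-beta and +DMSO controls.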
ATXN2 expr inh = reduces ATXN2 reporter expression in HEK-293 cells; hit rate 0.72% among 360,000; Potency, µM (top dose mostly 57 µM), hits mostly inhibitors; AID 1745845; HEK-293 ATXN2-luciferase reporter, luminescence, 24 h; also: nearly all actives have a fitted effect of over 55% in size
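qHTS (up to 57 uM final) was run with 24 h compound exposure of reporter cells at 37 °C. Each well was multiplexed: SteadyGlo luminescence measured ATXN2-luciferase expression after a fluorogenic Gly-Phe-AFC viability readout (25 uM final).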
KB-V1 cytotox = KB-V1 MDR subline cytotoxicity; KB-V1 MDR cells viability, CellTiter-Glo, 72 h; Potency, µM (series often up to 46.1 µM), actives largely listed as cytotoxic; AID 1347076; hit rate 3.4% among 400,000; also: nearly all actives have a fitted effect of over 60% in size
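Potencies derive from concentration-effect curves fitted to normalized luminescence (CellTiter-Glo) of KB-V1 cells treated for 72 h at 37 degrees C in phenol-red-free DMEM containing 10% FBS.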
Of the large screens only hits and unclear results are named; the others gave an inactive call. Sampled rows, rich in hits. Any-hit rate of the full collection: about 5.9%. Calls follow the shape of the dose curve; as a rule, active = well fitted curve in the direction sought with a large enough effect; inconclusive = small, poorly fitted or top-dose-only effect, or another doubt; inactive = no such curve, though single readings can be large; an effect the other way counts as inactive or inconclusive.

COCCn1c(=O)[nH]c(=O)c2c1nc(-c1ccc(-c3ccc(Cl)cc3[N+](=O)[O-])o1)n2Cc1ccccc1	KB-3-1 tox inconclusive, TGFb inhibitor inconclusive, KB-V1 cytotox 23µM
Cc1ccc(/C=N/Nc2ccnc3cc(Cl)ccc23)c(C)c1	ATXN viability inconclusive, HepG2 viability 14µM, KB-3-1 tox inconclusive, TGFb inhibitor inconclusive, ATXN2 expr inh 35µM
CCSC1=C(C#N)C(c2ccccc2Cl)C(C(=O)c2cccs2)C(O)(C(F)(F)F)N1 (stereo not given)	KB-3-1 tox inconclusive, TGFb inhibitor inconclusive, KB-V1 cytotox inconclusive
C=CCOc1ccc(/C=N/O)cc1Cl	ATXN viability inconclusive, KB-3-1 tox 12µM
CCN1C(=O)CC(C(C)C)N(C2CCCC2)c2nc(Nc3ccc(C(=O)NC4CCN(C)CC4)cc3OC)ncc21 (stereo not given)	KB-3-1 tox inconclusive, TGFb inhibitor inconclusive, ATXN2 expr inh inconclusive, KB-V1 cytotox inconclusive (no result: ATXN viability)
CCCSc1ncc(Cl)c(C(=O)Nc2nc3ccc(OCC)cc3s2)n1	none (no result: ATXN viability, KB-3-1 tox, TGFb inhibitor, ATXN2 expr inh, KB-V1 cytotox)
CCCCOc1ccc(S(=O)(=O)NCc2csc(C)n2)cc1	KB-3-1 tox 18.4µM, KB-V1 cytotox inconclusive
O=C(c1ccccc1)c1ccccc1N1C(=O)C=CC1=O	TGFb inhibitor inconclusive, ATXN2 expr inh inconclusive (no result: ATXN viability)
Cc1cccc(NC(=O)CN2CCN(CC(=O)NCc3ccc(Cl)cc3Cl)CC2)c1C	KB-V1 cytotox 3.7µM
N#CC1=C(SCc2ccccc2)NC(=O)CC1c1ccco1 (stereo not given)	none
CC(C)NCCCC1(C(N)=O)c2ccccc2-c2ccccc21	none (no result: HepG2 viability, KB-3-1 tox, TGFb inhibitor, KB-V1 cytotox)
Cc1ccc(OC(=O)CSc2nnc(CNC(=O)c3ccccc3)o2)cc1	KB-V1 cytotox inconclusive
COc1ccc(CC(=O)N2CCN(c3ccccn3)CC2)cc1OC	none
CCOC(=O)COC(=O)c1ccc(Oc2cc(C)nc(SC)n2)cc1	none
CC(=O)c1ccc(OCCCC(=O)Nc2cc(S(=O)(=O)N(C)C)ccc2C)cc1	KB-3-1 tox inconclusive, KB-V1 cytotox 23µM
O=S(=O)(c1ccc2c(c1)OCCO2)N1CCC(c2nc3ccccc3[nH]2)CC1	KB-3-1 tox inconclusive, KB-V1 cytotox 15µM
COc1ccccc1-n1c(=O)c2c3c(sc2n(C)c1=O)CN(C(C)=O)CC3	none (no result: ATXN viability, ATXN2 expr inh)
COc1ccc(-c2oc3ccc(N4CCOCC4)cc3c2C#CC2(O)CCCCC2)cc1	ATXN viability inconclusive, KB-3-1 tox 21µM, TGFb inhibitor inconclusive
COc1ccc(CNc2nn3c(-c4cccc(C(=O)N(C)C)c4)cnc3s2)cc1	ATXN viability inconclusive, TGFb inhibitor inconclusive
CC(C)Cc1nnc(NC(=O)CCC(=O)N2CCN(Cc3ccc(F)cc3)CC2)s1	none
CCN(CC)S(=O)(=O)c1cc(NC(=O)CCCOc2ccc(C(C)=O)cc2)ccc1C	KB-3-1 tox inconclusive, KB-V1 cytotox 2.9µM
Cc1ccc2nc(CSc3nc(C)ccc3C#N)[nH]c2c1	ATXN2 expr inh 2.2µM (no result: ATXN viability)
O=c1[nH]ncc(N/N=C\c2ccncc2)c1Cl	KB-V1 cytotox 21µM
COc1ccc(-c2cc(C)no2)cc1S(=O)(=O)Nc1cccc(C(F)(F)F)c1	TGFb inhibitor inconclusive (no result: ATXN viability, ATXN2 expr inh)
CC1(C)CC(C(=O)N2CCOc3ccc(CN4CCN(Cc5ccccn5)CC4)cc3C2)CCO1 (stereo not given)	none (no result: HepG2 viability, KB-3-1 tox, TGFb inhibitor, ATXN2 expr inh, KB-V1 cytotox)
CCCN1CCN(C(=O)Nc2ccc(C(=O)OCC)cc2)CC1	KB-V1 cytotox inconclusive
COc1ccc(Cl)cc1NC(=O)COC(=O)CC(C)(C)CC1=NS(=O)(=O)c2ccccc2N1	KB-3-1 tox inconclusive, TGFb inhibitor inconclusive, ATXN2 expr inh inconclusive
Cc1cc(N/N=C/c2ccc(O)cc2)c2cccc(C)c2n1	ATXN viability inconclusive, HepG2 viability 17.8µM, TGFb inhibitor inconclusive (no result: ATXN2 expr inh)
C=C1CCN(C(CC(C)C)C(=O)NCc2ccc(Cl)c(Cl)c2)S(=O)(=O)c2ccccc21 (stereo not given)	none (no result: ATXN viability, KB-3-1 tox, ATXN2 expr inh, KB-V1 cytotox)
